Most compounds without a hit are left out; they make up all but 22% or so of the library.
Pf growth 48h: inhibits P. falciparum growth in the first generation, 48 h | Potency, µM (titrated, usually from 28.7 µM), usual class: inhibitors | 310,000 compounds, 5.9% hits | P. falciparum luciferase growth in erythrocytes, 48 h
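Firefly luciferase activity from engineered P. falciparum reports growth; inhibitors lower the luminescent signal. Cultures contained 2% hematocrit erythrocytes at 0.1% final parasitemia.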
Shiga toxin inh: Shiga toxin inhibition; Vero cells, Shiga toxin protein synthesis inhibition reporter; inhibition, % at 38.7 µM; 290,000 compounds, 9.2% hits; in the data active means inhibition mostly above about 28%, no sharp cut-off; inactive means mostly below about 43%
LmPK inh: inhibitors of Leishmania mexicana pyruvate kinase; Q27686; purified LmPK, Kinase-Glo ATP luminescence, 1 h; Potency, µM (top dose mostly 57.5 µM), actives largely listed as inhibitors; 290,000 compounds, 0.37% hits; AID 1721
Target sequence (Q27686 whole entry, looked up): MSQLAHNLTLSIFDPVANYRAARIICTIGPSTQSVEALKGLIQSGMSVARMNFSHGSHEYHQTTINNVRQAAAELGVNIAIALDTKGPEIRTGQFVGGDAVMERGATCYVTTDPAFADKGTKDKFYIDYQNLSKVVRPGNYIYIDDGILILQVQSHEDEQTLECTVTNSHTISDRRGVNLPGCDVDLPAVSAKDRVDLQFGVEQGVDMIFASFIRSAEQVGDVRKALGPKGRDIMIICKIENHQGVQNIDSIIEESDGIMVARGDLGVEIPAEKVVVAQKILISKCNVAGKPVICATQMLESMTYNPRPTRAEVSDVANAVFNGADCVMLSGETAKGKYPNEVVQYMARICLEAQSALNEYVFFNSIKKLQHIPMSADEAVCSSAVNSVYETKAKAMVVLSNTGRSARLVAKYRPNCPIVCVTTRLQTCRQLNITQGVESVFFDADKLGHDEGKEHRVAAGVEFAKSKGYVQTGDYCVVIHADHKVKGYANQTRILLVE
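Kinase-Glo luminescence read after 1 h RT reaction of 0.1 nM LmPK with 0.5 mM PEP and 0.1 mM ADP. Activity scaled between uninhibited and enzyme-free controls.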
Cycloheximide cs: counter-screen hit for Shiga toxin inhibitors, cycloheximide; max response, %; AID 2314; cell reporter, cycloheximide protein synthesis inhibition counterscreen; 300,000 compounds, 12% hits; in the data active means max response mostly above about 13%, no sharp cut-off; inactive means mostly below about 14%; further: read at 38.3 µM for the half of the compounds with a filed dose
Pf growth 96h: P. falciparum growth inhibition at 96 hours; Potency, µM (doses to about 28.7 µM), actives largely listed as inhibitors; 320,000 compounds, 6.9% hits; P. falciparum luciferase reporter growth, 96 h
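Luminescence readout: decreased luciferase signal marks inhibited growth of reporter-expressing P. falciparum in infected red cells (2% hematocrit, 0.05% parasitemia final), exposed to compound two generations (96 h, 37 C, 5% CO2).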
Each line names hits and unclear results; the compound was inactive in the other large screens. Unless noted, the call rests on the fitted dose curve; in most records, active means well fitted inhibition curve with a large enough effect; inconclusive means small, poorly fitted or top-dose-only effect, or another doubt; inactive means no such curve, though single readings can be large or run the other way.

O=C(NNc1nc2cc3c(cc2s1)OCO3)c1ccc(F)cc1	Shiga toxin inh 68.1, Cycloheximide cs 24.2, Pf growth 96h inconclusive
O=C(Nc1nc2ccc(S(=O)(=O)N3CCCCC3)cc2s1)c1ccncc1	Pf growth 48h inconclusive
COc1ccc(CC(=O)N(CC2CCCO2)c2nc3ccccc3s2)cc1 (configuration not stated)	Cycloheximide cs 27, Pf growth 96h inconclusive
Cc1ccc(S(=O)(=O)NCCNc2ccc([N+](=O)[O-])cc2C(F)(F)F)cc1	Pf growth 48h 10.4µM, Pf growth 96h 4.15µM
O=C(NCc1cccs1)C1CCC(CNS(=O)(=O)c2ccc(Br)s2)CC1 (configuration not stated)	Pf growth 96h 7.4µM (no result: Pf growth 48h)
CCOc1ccc(OCC(=O)Nc2ccccc2C(F)(F)F)cc1	Cycloheximide cs 22.8
O=C(/C=C/c1cccnc1)c1ccc([N+](=O)[O-])cc1	none
COc1ccc(C=O)cc1COc1ccc2c(c1)OCO2	none (no result: Shiga toxin inh, LmPK inh, Cycloheximide cs)
CCc1cc(C(=O)N/N=C/c2ccc(O)cc2)c2ccccc2n1	none
N#Cc1ccccc1CSc1nnc(-c2ccncc2)o1	Shiga toxin inh 49, Cycloheximide cs 34
Cc1ccc(C)c(Nc2nn3c(=O)c4ccc(C(=O)NCc5cccnc5)cc4nc3s2)c1	none
Cc1cc(OCCCN2CCCC2)ccc1Cl	Pf growth 96h inconclusive
C=CCn1c(N)c(C(=O)OC(C)CC)c2nc3ccccc3nc21 (configuration not stated)	Pf growth 48h 10.4µM (no result: Pf growth 96h)
COc1cc(S(=O)(=O)Nc2ccccc2C(=O)N2CCCCC2)ccc1NC(C)=O	none (no result: Shiga toxin inh, LmPK inh, Cycloheximide cs)
CC(=O)CSc1nnc(-c2ccc3c(c2)OCO3)o1	Shiga toxin inh 36.4, LmPK inh inconclusive, Cycloheximide cs 20.3, Pf growth 96h inconclusive
O=C(c1cn(-c2ccc(Cl)c(Cl)c2)nn1)C1CC1	Shiga toxin inh 50.6, Cycloheximide cs 37.2
Oc1ccc(-c2n[nH]c(=S)n2Cc2ccccc2)cc1	LmPK inh 8.91µM, Pf growth 96h inconclusive
O=S(=O)(c1ccc(Cl)cc1)N1CCN(C(=S)Nc2ccccc2F)CC1	Pf growth 48h 0.93µM, Pf growth 96h inconclusive
COCCN=C1Sc2nc3c(C)cccc3cc2CN1Cc1ccco1	Pf growth 48h 8.3µM
CN(C)S(=O)(=O)N1CCN(c2ccc([N+](=O)[O-])c(NC3CC3)c2)CC1	Pf growth 48h 4.1µM, Pf growth 96h inconclusive
Cc1ccc(-c2cc3c(n2-c2ccc(C(=O)O)cc2)CCCC3=O)cc1	Shiga toxin inh 64, Cycloheximide cs 19
COCCCn1c(SCc2ccc(OC)cc2)nc2cc(OC)c(OC)cc2c1=N	Pf growth 48h inconclusive, Pf growth 96h inconclusive
COc1ccc(NC(=O)NCc2cccnc2)cc1	Pf growth 96h inconclusive
Cc1ccc(Cl)cc1NC(=O)CCN1C(=O)C2C3CCC(C3)C2C1=O (configuration not stated)	none
Cc1cc(N2CCCC2)nc2ccccc12	none
CCN(CC)S(=O)(=O)c1ccc2c(c1)c(=O)c(C(=O)NCc1ccco1)cn2C	none
O=C(NCCc1ccccc1)C(=O)NCC1OCCCN1S(=O)(=O)c1cccs1 (configuration not stated)	none
CC1CCCCN1S(=O)(=O)c1ccc(C(=O)N2CCOCC2)cc1 (configuration not stated)	none
COc1ccc(C(=O)O/N=C(\N)c2ccccn2)c(OC)c1	LmPK inh inconclusive, Cycloheximide cs 29
O=C(NCc1ccccc1)c1ccc(CN2CCC(Cc3ccccc3)CC2)cc1	Pf growth 48h 13µM
COc1cccc(C2CCCN2Cc2nc(-c3sccc3C)oc2C)c1 (configuration not stated)	Pf growth 48h inconclusive
O=C(Nc1nc2ccccc2s1)C1CCCO1 (configuration not stated)	Shiga toxin inh 89, Cycloheximide cs 47 (no result: Pf growth 48h)
Cc1ccc(NC(=O)c2cnccn2)c(Br)c1	Cycloheximide cs 26, Pf growth 96h inconclusive (no result: Shiga toxin inh)
CS(=O)(=O)N1N=C(c2ccco2)CC1c1ccc(Br)cc1 (configuration not stated)	Cycloheximide cs 20.9
Clc1ccc(C2=NNC(=NCC3CCCO3)SC2)cc1 (configuration not stated)	Shiga toxin inh 160, Cycloheximide cs 60, Pf growth 96h inconclusive
CCS(=O)(=O)N1CCN(c2ccccc2F)CC1	none
CCOC(=O)c1cn(Cc2ccc(Br)cc2)nn1	none
Cc1ccc(OCCN(C)C(=O)C2CCC(=O)N(CCCN3CCOCC3)C2)cc1 (configuration not stated)	Pf growth 48h inconclusive, Pf growth 96h inconclusive
O=C(CC(C(=O)O)c1cccc(Br)c1)c1ccc(Cl)cc1 (configuration not stated)	none
Cn1c(=O)c2ncn(CC(=O)N/N=C/C=C/c3ccccc3)c2n(C)c1=O	none
Cc1nc(-c2cccs2)sc1C(=O)O	none
COc1ccc(CC(=O)Oc2ccccc2Cl)cc1S(=O)(=O)N1CCOCC1	none (no result: Shiga toxin inh, LmPK inh, Cycloheximide cs)
Cc1ccc(C(=O)N/N=C/c2ccoc2)cc1C	Shiga toxin inh 63, Cycloheximide cs 41
Cc1cc(C)c(S(=O)(=O)Nc2ccc(Cl)cn2)c(C)c1	Pf growth 48h 10µM
O=C(CCc1nnc(CCCCc2ccccc2)o1)NCCn1cccn1	none
Cc1cc(NC(=O)C(=O)c2c(C)[nH]c3ccccc23)no1	none
O=C(N/N=C/c1ccc2c(c1)OCO2)c1cc2ccccc2o1	Cycloheximide cs 12
CC(=O)Nc1ccc(SCC(=O)c2cc(C)ccc2C)cc1	none
O=C1CNC(=S)N1C(CO)c1ccccc1 (configuration not stated)	none
Nc1nc(-c2ccc(Cl)cc2)cn1N	none
Cc1ccc(-c2ccc(/C=N/c3ncn[nH]3)o2)cc1Cl	Cycloheximide cs 17
Cc1c(NS(=O)(=O)c2ccc3nc(COc4ccccc4Cl)[nH]c3c2)c(=O)n(-c2ccccc2)n1C	Pf growth 48h inconclusive, Pf growth 96h inconclusive
COc1ccc(COC(=O)CCNC(=O)c2ccc(Cl)cc2)cc1	none (no result: Shiga toxin inh, LmPK inh, Cycloheximide cs)
COc1ccc(N(CC(=O)N2CCN(c3cccc(Cl)c3)CC2)S(=O)(=O)c2c(C)noc2C)cc1	Pf growth 48h 10µM, Pf growth 96h inconclusive
CC(C)C1C(c2ccccc2)NC(c2ccccc2)CC1(O)c1ccc(F)cc1 (configuration not stated)	Pf growth 48h 4.1µM, Pf growth 96h inconclusive
CCN(CC)S(=O)(=O)c1cc(NC(=O)c2ccc(-n3cncn3)c([N+](=O)[O-])c2)ccc1C	Pf growth 48h 13µM, Pf growth 96h 15µM
CCOC(=O)N1CCN(C(=O)CSCc2ccccc2Cl)CC1	Shiga toxin inh 44.5
COc1ccc(CCN2C(=O)C(Oc3ccccc3C)C2c2ccc3c(c2)OCO3)cc1 (configuration not stated)	Pf growth 48h inconclusive, Pf growth 96h 0.93µM
O=C1NC(=S)S/C1=C\C=C\c1ccc([N+](=O)[O-])o1	Pf growth 48h 0.29µM, Shiga toxin inh 92, Cycloheximide cs 80, Pf growth 96h 0.29µM

Assay outcomes from PubChem.
